Assay results: PMC7862700, “An all-to-all approach to the identification of sequence-specific readers for epigenetic DNA modifications on cytosine”

Key:
Assay in all cases: DAPPL (digital affinity profiling via proximity ligation, sequencing); 10 mM Tris-HCl pH 7.5, 50 mM NaCl, 1 mM DTT, 4% glycerol, room temperature, 30 min; GST-TFs on glutathione beads, 16-mer random dsDNA library, 0.1% formaldehyde crosslink after washing; high values mean tight binding
[1] = target: T1, FEV (Homo sapiens, UniProt Q99581 1-238); settings: protein: recombinant; tags: N-terminal GST; dsDNA, one strand shown
T1 sequence: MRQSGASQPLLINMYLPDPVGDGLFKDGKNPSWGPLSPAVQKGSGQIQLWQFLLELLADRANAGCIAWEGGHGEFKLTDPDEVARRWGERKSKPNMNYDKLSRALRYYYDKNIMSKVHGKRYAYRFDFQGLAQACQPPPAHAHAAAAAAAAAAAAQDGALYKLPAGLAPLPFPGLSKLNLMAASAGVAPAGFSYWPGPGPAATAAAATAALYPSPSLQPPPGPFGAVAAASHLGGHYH
Method in brief: (§1)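 The binding signal reported is, for every hexamer, its read frequency for a factor over its read frequency for the tag-only sample. Reads came from pools of yeast-expressed, GST-fused human transcription factors on glutathione beads, barcoded with DNA and mixed with that sample, which were incubated with 200 nmole of a random double-stranded 16-mer DNA library in Tris/NaCl/DTT/glycerol buffer at room temperature for 30 min. After washing, the pools were crosslinked with 0.1% formaldehyde, proximity-ligated with BsaI/T4 ligase for 1 h at 37 °C, PCR-amplified and sequenced on an Illumina NextSeq500.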

[2] = target: ETV5 (Homo sapiens, UniProt P41161 1-510); settings: protein: recombinant; tags: N-terminal GST; dsDNA, one strand shown
ETV5, sequence (P41161 whole entry): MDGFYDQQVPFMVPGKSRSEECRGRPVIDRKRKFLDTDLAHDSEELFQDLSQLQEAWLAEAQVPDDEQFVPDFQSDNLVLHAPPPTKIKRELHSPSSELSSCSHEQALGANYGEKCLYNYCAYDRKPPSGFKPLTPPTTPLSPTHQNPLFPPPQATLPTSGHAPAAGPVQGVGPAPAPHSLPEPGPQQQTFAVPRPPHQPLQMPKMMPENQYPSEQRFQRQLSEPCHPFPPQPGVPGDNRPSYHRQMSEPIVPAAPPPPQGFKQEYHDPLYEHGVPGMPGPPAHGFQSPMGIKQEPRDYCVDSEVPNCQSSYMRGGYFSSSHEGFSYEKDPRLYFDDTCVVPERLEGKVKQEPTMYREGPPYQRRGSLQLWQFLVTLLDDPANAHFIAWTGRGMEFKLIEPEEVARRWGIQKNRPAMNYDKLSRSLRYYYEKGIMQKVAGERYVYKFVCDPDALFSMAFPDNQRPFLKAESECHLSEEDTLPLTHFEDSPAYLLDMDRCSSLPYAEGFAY
Method in brief: as §1

[3] = target: HSF1 (Homo sapiens, UniProt Q00613 1-529); settings: protein: recombinant; tags: N-terminal GST; chain copies: 3; dsDNA, one strand shown
HSF1, sequence (Q00613 whole entry): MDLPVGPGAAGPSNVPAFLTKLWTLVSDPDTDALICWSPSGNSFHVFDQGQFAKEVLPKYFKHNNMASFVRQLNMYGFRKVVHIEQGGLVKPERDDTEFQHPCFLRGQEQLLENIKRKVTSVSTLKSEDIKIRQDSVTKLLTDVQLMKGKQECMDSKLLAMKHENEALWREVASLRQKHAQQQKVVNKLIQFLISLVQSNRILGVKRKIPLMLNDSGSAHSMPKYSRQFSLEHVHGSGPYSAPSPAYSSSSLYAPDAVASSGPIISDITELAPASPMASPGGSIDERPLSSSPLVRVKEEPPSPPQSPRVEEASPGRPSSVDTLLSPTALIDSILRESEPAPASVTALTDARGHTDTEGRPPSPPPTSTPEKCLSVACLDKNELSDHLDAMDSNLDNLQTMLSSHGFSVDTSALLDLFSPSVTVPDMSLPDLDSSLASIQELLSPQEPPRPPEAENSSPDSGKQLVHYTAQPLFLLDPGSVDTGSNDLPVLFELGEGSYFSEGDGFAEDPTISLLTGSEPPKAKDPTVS
Method in brief: as §1

[4] = target: T2, SPIC (Homo sapiens, UniProt Q8N5J4 1-248); settings: protein: recombinant; tags: N-terminal GST; dsDNA, one strand shown
T2 sequence: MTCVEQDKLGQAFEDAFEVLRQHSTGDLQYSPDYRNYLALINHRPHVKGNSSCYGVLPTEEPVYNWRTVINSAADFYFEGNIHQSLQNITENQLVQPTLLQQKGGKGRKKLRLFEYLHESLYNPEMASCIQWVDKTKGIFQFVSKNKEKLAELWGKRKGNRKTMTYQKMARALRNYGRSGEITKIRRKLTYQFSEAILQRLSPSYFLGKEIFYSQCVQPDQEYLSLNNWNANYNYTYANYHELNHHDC
Method in brief: as §1

[5] = target: ELF4 (Homo sapiens, UniProt Q99607 1-663); settings: protein: recombinant; tags: N-terminal GST; dsDNA, one strand shown
ELF4, sequence (Q99607 whole entry): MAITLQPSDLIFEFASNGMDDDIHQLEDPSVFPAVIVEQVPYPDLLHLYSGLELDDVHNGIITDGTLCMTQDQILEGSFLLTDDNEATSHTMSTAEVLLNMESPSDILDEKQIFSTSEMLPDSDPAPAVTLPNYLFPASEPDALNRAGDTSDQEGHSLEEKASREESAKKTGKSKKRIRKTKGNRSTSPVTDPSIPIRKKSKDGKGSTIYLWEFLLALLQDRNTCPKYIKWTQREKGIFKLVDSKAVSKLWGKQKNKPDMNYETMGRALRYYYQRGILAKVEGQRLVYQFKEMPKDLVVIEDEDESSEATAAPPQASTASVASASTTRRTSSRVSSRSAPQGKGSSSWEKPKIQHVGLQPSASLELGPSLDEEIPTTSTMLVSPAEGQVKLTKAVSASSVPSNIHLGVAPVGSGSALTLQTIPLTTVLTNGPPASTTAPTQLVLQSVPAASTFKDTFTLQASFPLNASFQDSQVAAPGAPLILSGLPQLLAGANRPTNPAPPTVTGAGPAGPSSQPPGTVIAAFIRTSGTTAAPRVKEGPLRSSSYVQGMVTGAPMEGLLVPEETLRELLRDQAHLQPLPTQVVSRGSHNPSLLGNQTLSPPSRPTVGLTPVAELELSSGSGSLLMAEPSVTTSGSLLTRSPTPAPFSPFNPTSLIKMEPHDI
Method in brief: as §1

[6] = target: T3, ELK4 (Homo sapiens, UniProt P28324-2 1-405); settings: protein: recombinant; tags: N-terminal GST; dsDNA, one strand shown
T3 sequence: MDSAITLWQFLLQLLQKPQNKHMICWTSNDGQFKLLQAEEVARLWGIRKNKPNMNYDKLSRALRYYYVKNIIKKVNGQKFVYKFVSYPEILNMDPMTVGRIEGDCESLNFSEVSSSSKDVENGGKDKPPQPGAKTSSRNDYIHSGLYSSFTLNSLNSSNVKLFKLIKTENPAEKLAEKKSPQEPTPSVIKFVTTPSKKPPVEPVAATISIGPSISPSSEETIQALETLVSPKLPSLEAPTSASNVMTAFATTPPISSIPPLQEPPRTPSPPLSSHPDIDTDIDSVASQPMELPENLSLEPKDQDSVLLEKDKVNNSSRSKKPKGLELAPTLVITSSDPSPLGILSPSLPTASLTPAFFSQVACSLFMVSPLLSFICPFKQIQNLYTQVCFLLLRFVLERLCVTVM
Method in brief: as §1

[7] = target: T4, ETV2 (Homo sapiens, UniProt O00321 1-342); settings: protein: recombinant; tags: N-terminal GST; dsDNA, one strand shown
T4 sequence: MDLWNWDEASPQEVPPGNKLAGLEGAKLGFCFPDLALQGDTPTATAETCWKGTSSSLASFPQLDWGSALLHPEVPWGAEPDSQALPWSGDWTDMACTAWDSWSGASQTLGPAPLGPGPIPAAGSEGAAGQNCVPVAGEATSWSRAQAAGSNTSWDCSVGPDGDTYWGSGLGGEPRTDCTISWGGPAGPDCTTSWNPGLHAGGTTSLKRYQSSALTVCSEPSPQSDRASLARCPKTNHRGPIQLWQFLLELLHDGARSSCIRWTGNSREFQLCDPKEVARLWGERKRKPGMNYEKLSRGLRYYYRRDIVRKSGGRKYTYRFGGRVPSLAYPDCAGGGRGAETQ
Method in brief: as §1

[8] = target: T5, ELF3 (Homo sapiens, UniProt P78545 1-371); settings: protein: recombinant; tags: N-terminal GST; dsDNA, one strand shown
T5 sequence: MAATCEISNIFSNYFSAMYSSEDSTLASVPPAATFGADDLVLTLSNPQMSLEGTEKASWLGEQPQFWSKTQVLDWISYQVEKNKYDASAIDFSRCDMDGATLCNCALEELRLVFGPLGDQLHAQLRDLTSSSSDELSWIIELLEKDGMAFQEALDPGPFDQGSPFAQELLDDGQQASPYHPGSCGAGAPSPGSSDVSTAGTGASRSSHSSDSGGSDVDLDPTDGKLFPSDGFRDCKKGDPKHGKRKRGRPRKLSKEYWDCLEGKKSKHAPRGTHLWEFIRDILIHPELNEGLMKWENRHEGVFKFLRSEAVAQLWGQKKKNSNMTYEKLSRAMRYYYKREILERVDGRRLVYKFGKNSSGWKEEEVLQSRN
Method in brief: as §1

[9] = target: CRX (Homo sapiens, UniProt O43186 1-299); settings: protein: recombinant; tags: N-terminal GST; dsDNA, one strand shown
CRX, sequence (O43186 whole entry): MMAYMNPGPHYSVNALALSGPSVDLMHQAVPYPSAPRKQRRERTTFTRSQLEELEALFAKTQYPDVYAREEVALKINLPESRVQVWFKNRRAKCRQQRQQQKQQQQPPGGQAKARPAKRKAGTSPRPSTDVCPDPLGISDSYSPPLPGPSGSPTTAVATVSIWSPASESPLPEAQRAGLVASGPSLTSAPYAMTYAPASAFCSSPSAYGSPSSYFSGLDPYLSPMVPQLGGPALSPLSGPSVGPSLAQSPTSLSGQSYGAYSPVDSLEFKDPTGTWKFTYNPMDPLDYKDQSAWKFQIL
Method in brief: as §1

[10] = target: ETV1 (Homo sapiens, UniProt P50549 1-477); settings: protein: recombinant; tags: N-terminal GST; dsDNA, one strand shown
ETV1, sequence (P50549 whole entry): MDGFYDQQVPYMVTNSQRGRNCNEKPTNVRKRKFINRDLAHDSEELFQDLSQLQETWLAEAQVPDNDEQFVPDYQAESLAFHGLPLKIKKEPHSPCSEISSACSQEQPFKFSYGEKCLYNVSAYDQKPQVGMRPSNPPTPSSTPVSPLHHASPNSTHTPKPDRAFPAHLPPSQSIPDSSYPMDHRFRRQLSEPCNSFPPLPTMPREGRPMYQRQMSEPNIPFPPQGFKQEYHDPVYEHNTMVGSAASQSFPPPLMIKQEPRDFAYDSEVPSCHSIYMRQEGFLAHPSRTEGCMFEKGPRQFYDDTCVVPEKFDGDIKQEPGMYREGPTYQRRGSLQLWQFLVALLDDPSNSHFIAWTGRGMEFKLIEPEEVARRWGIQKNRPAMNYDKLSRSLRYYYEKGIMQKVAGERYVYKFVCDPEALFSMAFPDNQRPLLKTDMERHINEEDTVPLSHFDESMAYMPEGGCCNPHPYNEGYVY
Method in brief: as §1

[11] = target: T6, ERF (Homo sapiens, UniProt P50548 1-548); settings: protein: recombinant; tags: N-terminal GST; dsDNA, one strand shown
T6 sequence: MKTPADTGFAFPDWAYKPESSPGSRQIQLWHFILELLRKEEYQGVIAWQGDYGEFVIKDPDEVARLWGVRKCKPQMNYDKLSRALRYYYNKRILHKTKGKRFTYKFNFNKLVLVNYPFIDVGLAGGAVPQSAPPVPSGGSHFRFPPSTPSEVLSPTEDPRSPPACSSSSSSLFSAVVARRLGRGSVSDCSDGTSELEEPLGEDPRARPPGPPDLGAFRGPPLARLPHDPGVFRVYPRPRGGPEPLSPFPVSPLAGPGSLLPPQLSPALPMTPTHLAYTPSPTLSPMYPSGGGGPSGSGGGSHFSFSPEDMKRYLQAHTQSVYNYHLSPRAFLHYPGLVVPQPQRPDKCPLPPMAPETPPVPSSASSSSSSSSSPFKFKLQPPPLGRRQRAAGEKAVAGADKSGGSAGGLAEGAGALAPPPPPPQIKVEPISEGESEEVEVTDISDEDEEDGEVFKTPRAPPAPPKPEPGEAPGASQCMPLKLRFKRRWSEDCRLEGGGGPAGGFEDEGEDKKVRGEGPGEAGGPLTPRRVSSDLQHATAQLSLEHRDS
Method in brief: as §1

[12] = target: T7, ETV3L (Homo sapiens, UniProt Q6ZN32 1-361); settings: protein: recombinant; tags: N-terminal GST; dsDNA, one strand shown
T7 sequence: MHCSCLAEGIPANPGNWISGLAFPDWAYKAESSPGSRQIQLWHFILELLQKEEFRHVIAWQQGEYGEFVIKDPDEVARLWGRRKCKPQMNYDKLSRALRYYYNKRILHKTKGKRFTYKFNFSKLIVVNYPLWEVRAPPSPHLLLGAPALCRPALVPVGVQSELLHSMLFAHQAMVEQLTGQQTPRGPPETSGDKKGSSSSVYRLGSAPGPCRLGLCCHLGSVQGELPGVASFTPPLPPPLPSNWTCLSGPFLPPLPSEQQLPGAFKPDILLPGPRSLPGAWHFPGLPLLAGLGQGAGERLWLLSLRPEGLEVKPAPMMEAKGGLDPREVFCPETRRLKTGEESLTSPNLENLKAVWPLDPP
Method in brief: as §1

[13] = target: T8, ETS2 (Homo sapiens, UniProt P15036 1-469); settings: protein: recombinant; tags: N-terminal GST; dsDNA, one strand shown
T8 sequence: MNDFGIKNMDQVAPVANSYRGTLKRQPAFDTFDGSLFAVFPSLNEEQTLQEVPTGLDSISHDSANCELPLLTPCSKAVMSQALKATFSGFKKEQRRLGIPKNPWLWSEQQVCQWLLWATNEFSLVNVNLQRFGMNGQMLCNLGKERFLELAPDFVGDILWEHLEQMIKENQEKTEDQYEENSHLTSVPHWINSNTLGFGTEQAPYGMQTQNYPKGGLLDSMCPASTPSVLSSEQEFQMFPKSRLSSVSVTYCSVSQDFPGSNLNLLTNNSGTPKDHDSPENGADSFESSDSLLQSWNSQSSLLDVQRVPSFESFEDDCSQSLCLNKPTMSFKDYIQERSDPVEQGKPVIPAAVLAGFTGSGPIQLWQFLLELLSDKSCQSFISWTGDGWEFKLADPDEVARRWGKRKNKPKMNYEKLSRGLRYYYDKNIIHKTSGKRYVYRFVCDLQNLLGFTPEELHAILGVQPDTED
Method in brief: as §1

[14] = target: T9, SPDEF (Homo sapiens, UniProt O95238 1-335); settings: protein: recombinant; tags: N-terminal GST; dsDNA, one strand shown
T9 sequence: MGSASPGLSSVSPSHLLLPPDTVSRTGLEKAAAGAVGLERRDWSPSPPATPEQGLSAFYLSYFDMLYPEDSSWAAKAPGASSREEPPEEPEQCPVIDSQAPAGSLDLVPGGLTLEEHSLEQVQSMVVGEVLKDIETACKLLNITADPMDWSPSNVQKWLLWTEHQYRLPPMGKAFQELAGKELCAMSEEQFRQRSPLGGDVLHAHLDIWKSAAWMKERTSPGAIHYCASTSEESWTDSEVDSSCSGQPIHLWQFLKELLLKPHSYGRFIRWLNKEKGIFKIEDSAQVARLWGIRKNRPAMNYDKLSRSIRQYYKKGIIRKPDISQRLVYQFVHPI
Method in brief: as §1

[15] = target: T10, ETV7 (Homo sapiens, UniProt Q9Y603 1-341); settings: protein: recombinant; tags: N-terminal GST; dsDNA, one strand shown
T10 sequence: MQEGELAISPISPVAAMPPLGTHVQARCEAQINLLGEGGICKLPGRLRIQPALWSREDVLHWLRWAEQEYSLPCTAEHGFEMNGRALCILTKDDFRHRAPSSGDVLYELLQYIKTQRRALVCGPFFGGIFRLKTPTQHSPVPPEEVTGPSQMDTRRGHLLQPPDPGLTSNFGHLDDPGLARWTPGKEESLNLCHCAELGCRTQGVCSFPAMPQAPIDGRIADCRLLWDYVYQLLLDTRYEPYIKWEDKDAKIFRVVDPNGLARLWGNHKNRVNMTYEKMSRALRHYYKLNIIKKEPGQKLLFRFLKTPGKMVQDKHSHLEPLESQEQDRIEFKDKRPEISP
Method in brief: as §1

[16] = target: T11, ELF5 (Homo sapiens, UniProt Q9UKW6-2 1-255); settings: protein: recombinant; tags: N-terminal GST; dsDNA, one strand shown
T11 sequence: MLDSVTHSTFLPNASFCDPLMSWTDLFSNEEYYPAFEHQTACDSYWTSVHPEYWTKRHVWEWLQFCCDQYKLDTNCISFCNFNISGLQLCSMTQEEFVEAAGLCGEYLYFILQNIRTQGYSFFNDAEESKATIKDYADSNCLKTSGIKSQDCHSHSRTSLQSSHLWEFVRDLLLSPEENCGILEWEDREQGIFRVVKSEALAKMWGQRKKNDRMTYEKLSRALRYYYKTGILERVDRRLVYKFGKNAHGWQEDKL
Method in brief: as §1

[17] = target: T12, ETV3 (Homo sapiens, UniProt P41162-2 1-143); settings: protein: recombinant; tags: N-terminal GST; dsDNA, one strand shown
T12 sequence: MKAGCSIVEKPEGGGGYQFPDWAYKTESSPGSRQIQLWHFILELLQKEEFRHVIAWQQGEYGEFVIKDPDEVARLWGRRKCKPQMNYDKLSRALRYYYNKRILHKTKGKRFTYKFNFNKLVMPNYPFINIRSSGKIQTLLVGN
Method in brief: as §1

[18] = target: ETV6 (Homo sapiens, UniProt P41212 1-452); settings: protein: recombinant; tags: N-terminal GST; dsDNA, one strand shown
ETV6, sequence (P41212 whole entry): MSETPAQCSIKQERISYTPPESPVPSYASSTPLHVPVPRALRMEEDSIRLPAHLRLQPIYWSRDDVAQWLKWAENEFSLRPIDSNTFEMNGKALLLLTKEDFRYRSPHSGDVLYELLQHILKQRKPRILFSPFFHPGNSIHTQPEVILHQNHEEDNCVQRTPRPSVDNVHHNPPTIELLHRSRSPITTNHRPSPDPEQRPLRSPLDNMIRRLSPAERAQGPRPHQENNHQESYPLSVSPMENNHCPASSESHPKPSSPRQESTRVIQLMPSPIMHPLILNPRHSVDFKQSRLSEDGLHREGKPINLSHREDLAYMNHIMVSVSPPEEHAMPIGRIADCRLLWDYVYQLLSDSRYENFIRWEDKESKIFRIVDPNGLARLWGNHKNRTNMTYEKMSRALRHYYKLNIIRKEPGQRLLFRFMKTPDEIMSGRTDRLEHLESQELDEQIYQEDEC
Method in brief: as §1

Sequence: ACGTAT
- binding signal [1]: 1.2 fold enrichment (6-mer frequency, TF over GST control)
- binding signal [2]: 1.2 fold enrichment (6-mer frequency, TF over GST control)
- binding signal [3]: 1.09 fold enrichment (6-mer frequency, TF over GST control)
- binding signal [4]: 1.14 fold enrichment (6-mer frequency, TF over GST control)
- binding signal [5]: 1.27 fold enrichment (6-mer frequency, TF over GST control)
- binding signal [6]: 1.16 fold enrichment (6-mer frequency, TF over GST control)
- binding signal [7]: 1.24 fold enrichment (6-mer frequency, TF over GST control)
- binding signal [8]: 1.25 fold enrichment (6-mer frequency, TF over GST control)
- binding signal [9]: 1.15 fold enrichment (6-mer frequency, TF over GST control)
- binding signal [10]: 1.32 fold enrichment (6-mer frequency, TF over GST control)
- binding signal [11]: 1.15 fold enrichment (6-mer frequency, TF over GST control)
- binding signal [12]: 1.28 fold enrichment (6-mer frequency, TF over GST control)
- binding signal [13]: 1.27 fold enrichment (6-mer frequency, TF over GST control)
- binding signal [14]: 1.36 fold enrichment (6-mer frequency, TF over GST control)
- binding signal [15]: 1.25 fold enrichment (6-mer frequency, TF over GST control)
- binding signal [16]: 1.16 fold enrichment (6-mer frequency, TF over GST control)
- binding signal [17]: 1.26 fold enrichment (6-mer frequency, TF over GST control)
- binding signal [18]: 1.22 fold enrichment (6-mer frequency, TF over GST control)
